“And” between values parts separate entries of the source, which are not always exact repeats. Equal entries are not always repeated. Records with an inconclusive call do not appear. A call without a number means that no potency is given here. A number with no mark means an inactive call. The source made the active and inactive calls. Calls follow the shape of the dose curve; as a rule, active = well fitted inhibition curve with a large enough effect; inconclusive = small, poorly fitted or top-dose-only effect; inactive = flat fitted curve, though single readings scatter.
Target: Calcium and integrin-binding protein 1 (Homo sapiens) (UniProt Q99828)
Assay: Primary qHTS for Identification of Calcium Integrin Binding Protein 1 (CIB1) Competitor (AID 1508620);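 also: GST tagged CIB1 binding a fluorescein labelled alphaIIb integrin peptide tracer; top concentration of the series differs between compounds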
Conditions: CIB1-GST / FITC-alphaIIb peptide fluorescence polarization; series mostly up to 114 µM
In short: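 Fluorescence polarization competition: CIB1-GST (1 uM final) preincubated with compound 15 min at room temperature, then FITC-labeled alphaIIb peptide (100 nM final) added for another 15 min. Polarization read at Ex 480/Em 540.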

Chain of Calcium and integrin-binding protein 1 (Homo sapiens) (Q99828 whole entry, looked up): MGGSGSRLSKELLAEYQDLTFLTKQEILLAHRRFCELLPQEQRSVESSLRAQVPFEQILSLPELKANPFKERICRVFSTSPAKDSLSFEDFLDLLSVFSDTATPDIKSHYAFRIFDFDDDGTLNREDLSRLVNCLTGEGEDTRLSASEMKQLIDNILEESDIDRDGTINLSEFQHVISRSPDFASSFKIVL

Structure (SMILES)	Potency
C=CC(C)(O)CC[C@H]1C(=C)CCC2[C@](C)(C(=O)O)CCC[C@@]21C (some centres undefined)	inactive
C[C@@H]1CC[C@]2(C(=O)O[C@@H]3O[C@H](CO)[C@@H](O)[C@H](O)[C@H]3O)CC[C@]3(C)C(=CCC4[C@@]5(C)C[C@@H](O)[C@H](O)[C@](C)(C(=O)O)C5CC[C@]43C)[C@@H]2[C@]1(C)O (some centres undefined)	inactive
C[C@H]1[C@H](O)O[C@@H]2O[C@@]3(C)CC[C@H]4[C@H](C)CC[C@@H]1[C@@]24OO3	inactive

Tested on: not listed separately
Assay: Primary qHTS for inhibitors of nuclear receptor binding SET domain protein 2 (NSD2) in an isogenic RCH-ACV NSD2 p.E1099K mutant (9B) (AID 1645876); also: nearly all actives have a fitted effect of over 70% in size; also: potency is read from the fitted curve at half-maximal effect
Conditions: RCH-ACV (leukaemia line) NSD2 E1099K (9B) viability, CellTiter-Glo, 72 h; series mostly up to 44.9 µM

Structure (SMILES)	Potency	outcome	activity change, negative = viability loss
Cc1cc(=O)oc2c(C=O)c(O)ccc12	18.3 µM (active)	–	–
CC(C)CN(C[C@@H](O)[C@H](Cc1ccccc1)NC(=O)O[C@@H]1CO[C@H]2OCC[C@H]21)S(=O)(=O)c1ccc(N)cc1	inactive	–	–
N#C[C@@H]1C[C@H](F)CN1C(=O)CNC1[C@H]2CN(C(=O)c3ccc(F)cc3)C[C@@H]12 (some centres undefined)	inactive	–	–
CC(C)(O)/C=C/CC(C)(O)C1C(O)CC2(C)C3CCC4C(C)(C)C(=O)CCC4(C)C3CCC12C (centres undefined)	inactive	–	–
COC(=O)C1=CO[C@@H](O[C@@H]2O[C@H](CO)[C@@H](O)[C@H](O)[C@H]2O)C2C1C(=O)C[C@H]2C (some centres undefined)	inactive	–	–
CC(C)CCC1(O)C(=O)C(C)(C)C(O[C@@H]2O[C@H](CO)[C@@H](O)[C@H](O)[C@H]2O)C(C)(C)C1O (some centres undefined)	inactive	–	–
CC1(C)CC[C@]2(C(=O)O)CC[C@]3(C)C(=CCC4[C@@]5(C)CC[C@H](O[C@@H]6O[C@H](CO)[C@@H](O)[C@H](O)[C@H]6O[C@@H]6O[C@H](CO)[C@@H](O)[C@H](O)[C@H]6O)[C@@](C)(CO)C5CC[C@]43C)[C@@H]2C1 (some centres undefined)	inactive	–	–
COc1c2c(c(C)c3c1C(=O)OC3)OC1(C)CC(O)C34OC(OC)(CC(OC(C)=O)C3(C)C1C2)OC4(C)C (centres undefined)	inactive	–	–
CCOc1cc(C)c(Cl)cc1S(=O)(=O)n1cnc2ccccc21	inactive	–	–
C=C(C)C1CCC(C)C12CC(O)C1(C)OC1C2OC(=O)C(N)CCC(=O)O (centres undefined)	inactive	–	–
O=C1OCC(c2ccccc2)=C1Cc1ccccc1	inactive	–	–
COc1cc(/C=C/C(=O)OC[C@H]2O[C@@](CO)(O[C@H]3O[C@H](CO)[C@@H](O)[C@H](O)[C@H]3O)[C@@H](OC(=O)/C=C/c3ccc(O)c(OC)c3)[C@@H]2O)ccc1O	inactive	–	–
CC1(C=O)CC[C@]2(C(=O)O[C@@H]3O[C@H](CO)[C@@H](O)[C@H](O)[C@H]3O)CC[C@]3(C)C(=CCC4[C@@]5(C)C[C@H](O)[C@H](O[C@@H]6OC[C@@H](O)[C@H](O)[C@H]6O)[C@@](C)(CO)C5CC[C@]43C)C2C1 (some centres undefined)	–	inactive [at 9.23 µM]	–
CCCCc1nc2cc(/C=C/C(=O)NO)ccc2n1CCN(CC)CC	258 nM (active) and 590 nM (active)	–	–
COc1c2cc(c(O)c1OC)-c1cc(ccc1O)CCC(O)CCCC2 (centres undefined)	inactive	–	–
CC1(C)CC[C@]23CO[C@@]4(CCC5[C@@]6(C)CC[C@H](O[C@@H]7OC[C@H](O[C@@H]8O[C@H](CO)[C@@H](O)[C@H](O)[C@H]8O)[C@H](O)[C@H]7O[C@@H]7O[C@H](CO)[C@@H](O[C@@H]8O[C@H](CO)[C@@H](O)[C@H](O)[C@H]8O)[C@H](O)[C@H]7O)[C@@](C)(CO)C6CC[C@@]5(C)[C@]4(C)C[C@H]2OC2OCC(O)C(O)C2O)C3C1 (some centres undefined)	0.688 µM (active)	–	–
C[C@@H]1O[C@@H](OC[C@H]2O[C@@H](Oc3cc(O)cc4c3C(=O)C(O)(Cc3ccc(O)cc3)O4)[C@H](O)[C@@H](O)[C@@H]2O)[C@H](O)[C@H](O)[C@H]1O (some centres undefined)	inactive	–	–
CC(C)=CCC/C(C)=C/CO[C@@H]1O[C@H](CO)[C@@H](OC(=O)/C=C/c2ccc(O)cc2)[C@H](O[C@@H]2O[C@@H](C)[C@H](O)[C@@H](O)[C@H]2O)[C@H]1O	inactive	–	–
CC1(C)CC[C@]2(C(=O)O[C@@H]3O[C@H](CO)[C@@H](O)[C@H](O)[C@H]3O)CC[C@]3(C)C(=CCC4[C@@]5(C)CC[C@H](O[C@@H]6O[C@H](C(=O)O)[C@@H](O)[C@H](O)[C@H]6O)C(C)(C)C5CC[C@]43C)C2C1 (some centres undefined)	–	–	-3.82% [at 9.23 µM]
C=CC(C)(C)C12C=C(OC)C(=O)N3C(C(C)C)C(=O)NC31N(OC)c1ccccc12 (centres undefined)	inactive	–	–
CC1=CC(=O)CC(C)(C)C1/C=C/C(C)O[C@@H]1O[C@H](CO)[C@@H](O)[C@H](O)[C@H]1O[C@@H]1OC[C@](O)(CO)[C@H]1O (some centres undefined)	inactive	–	–
